Bioassay records: PubChem BioAssay, National Center for Advancing Translational Sciences (NCATS)
NPC1 prom act – activates the NPC1 promoter | Huh7 NPC1 promoter luciferase reporter, 24 h | Potency, µM (titrated, usually from 9.22 µM), inactives show at the top dose activation, usual class: activators | 2.4% of 320,000 active | AID 485313; further: % of control where 0% means no effect; nearly all actives have a fitted effect of over 60% in size
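Readout is luciferase luminescence, reflecting NPC1 promoter activation in stably transfected Huh7 cells after 24 h compound exposure at 37 °C in reduced-serum medium with 10% FBS.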
ELG1 DNA repair – ELG1-dependent DNA repair inhibition; Potency, µM (doses to about 46.1 µM), without a hit: at the highest dose activity change, negative = inhibition, usual class: inhibitors; HEK293T ELG1-luciferase reporter, luminescence, 16 h; DNA damage induced by 5-fluorouridine; 2.3% of 330,000 active; AID 504467; further: on the % scale 0 is the no-effect control and ±100 the full control effect; nearly all actives have a fitted effect of over 55% in size
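In this reporter screen, reduction of luminescence relative to DMSO vehicle indicated activity. Compounds and 5-fluorouridine were added together to 2,000 cells per well, incubated for 16 hr at 37 °C, then developed with ONE-Glo.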
ELG1 genotox – induces genotoxicity in HEK293T cells with luciferase-tagged ELG1; HEK293T ELG1-luciferase reporter, luminescence, 16 h; Potency, µM (titrated, usually from 46 µM), without a hit: at the highest dose activity change, positive = activation, usual class: activators; 1.3% of 330,000 active; further: % of control where 0% means no effect; nearly all actives have a fitted effect of over 60% in size
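ELG1-luciferase HEK293T cells, 2,000/well; compound pinned in; 16 hr, 37 °C, 5% CO2; ONE-Glo, 30 min RT; luminescence on CCD imager.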
Rab9 prom act – Rab9 promoter activation; AID 485297; 2.8% of 320,000 active; Potency, µM (titrated, usually from 9.22 µM), without a hit: top-dose activation, negative = inhibition, actives largely listed as activators; Huh7 Rab9 promoter-luciferase reporter, luminescence, 24 h; further: % of control where 0% means no effect; nearly all actives have a fitted effect of over 60% in size
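Huh7 cells stably carrying a Rab9 promoter-luciferase reporter, 1500 cells per well in OP-MEM I with 10% FBS, treated with compound 24 hours at 37C. Luciferase activity read by luminescence after 10 minutes with Amplite reagent.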
FLuc counter – inhibits or activates purified firefly luciferase, miR-21 counter-screen | 6.9% of 360,000 active | Potency, µM (titrated, usually from 57.5 µM), inactives show at the top dose activity change, negative = inhibition, most hits filed as inhibitors | AID 588342 | purified FLuc, Km substrates, luminescence inhibition | P08659;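 further: plate controls were vehicle for no effect and reference inhibitor for full effect; nearly all actives have a fitted effect of over 55% in size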
Target sequence (P08659 whole entry, looked up): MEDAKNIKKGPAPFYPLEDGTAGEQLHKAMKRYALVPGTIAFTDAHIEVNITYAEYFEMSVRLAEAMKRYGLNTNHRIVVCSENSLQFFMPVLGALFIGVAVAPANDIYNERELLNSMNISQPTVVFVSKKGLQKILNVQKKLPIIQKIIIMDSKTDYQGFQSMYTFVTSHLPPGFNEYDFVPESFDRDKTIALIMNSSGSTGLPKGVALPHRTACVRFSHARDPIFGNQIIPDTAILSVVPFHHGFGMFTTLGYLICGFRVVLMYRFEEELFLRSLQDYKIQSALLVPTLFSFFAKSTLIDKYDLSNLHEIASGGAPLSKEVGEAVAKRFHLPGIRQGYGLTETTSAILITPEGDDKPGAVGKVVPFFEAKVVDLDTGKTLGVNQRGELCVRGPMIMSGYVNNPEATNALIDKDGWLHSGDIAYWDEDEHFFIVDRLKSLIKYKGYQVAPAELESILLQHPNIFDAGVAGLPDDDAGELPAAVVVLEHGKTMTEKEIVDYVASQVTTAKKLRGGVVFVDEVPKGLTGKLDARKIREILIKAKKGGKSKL
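Purified P. pyralis luciferase (10nM final) with 10uM D-luciferin and 10uM ATP (Km levels) in 50mM Tris acetate pH 7.5, 10mM Mg acetate, 0.01% Tween-20, 0.05% BSA; qHTS 6-point titration, ~60 µM downward; luminescence read.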
SMN2 splice up – increases expression of the SMN2 splice variant; 2.8% of 210,000 active; HEK293 SMN2-luciferase splicing reporter, luminescence, 30-36 h; Potency, µM (doses to about 46.1 µM), for the others: at the top dose activity change, positive = activation, most hits filed as activators; AID 1458; further: % of control where 0% means no effect; nearly all actives have a fitted effect of over 55% in size
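HEK293 cells carry an SMN2 […]–luciferase reporter in which exon 7 inclusion puts luciferase in frame. Cells were plated 10-12 h before compound addition, then incubated 30-36 h at 37C. ONE-Glo luminescence was read; sodium butyrate at 4.5 mM final served as control.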
Starred values were filed as active, the others as inactive. Compounds with a hit are over-represented: about 9.2% of the library has one in this group of screens. The call rests on the fitted dose curve; in most records, active means well fitted curve in the direction sought with a large enough effect; inconclusive means small, poorly fitted or top-dose-only effect, or another doubt; inactive means no such curve, though single readings can be large; an effect the other way counts as inactive or inconclusive. Potency means the concentration at half of the fitted maximal effect.

How did COc1ccc(NC(=O)CN2C(=O)C(=O)c3ccccc32)c(OC)c1 do in these assays?
FLuc counter: -1%; SMN2 splice up: -10%

Results for Cc1ccc(NC(=O)CN2C(=O)NC(C)(CC(C)C)C2=O)c(Br)c1 (stereo unspecified) ?
ELG1 DNA repair: 1%; ELG1 genotox: 1%

What do the screens show for `O=C(COc1ccccc1Cl)N1CCc2ccccc21`?
NPC1 prom act: 2µM*; ELG1 DNA repair: inconclusive; ELG1 genotox: 9.2µM*; Rab9 prom act: 1.3µM*; FLuc counter: 6.7µM*

How did COc1ccc(NC2CCCN(C(=O)CCC3=NNC(=O)CC3)C2)cc1 (stereo unspecified) do in these assays?
NPC1 prom act: 1%; ELG1 DNA repair: -4%; ELG1 genotox: -1%; Rab9 prom act: -2%; FLuc counter: -3%

Results for COc1ccc(C)cc1NC(=O)Cn1c(=O)oc2ccccc21 ?
NPC1 prom act: -4%; ELG1 DNA repair: 2%; ELG1 genotox: -1%; Rab9 prom act: -11%; FLuc counter: 0%

What do the screens show for `COc1cccc(C(=O)NOCc2ccccc2)c1OC`?
NPC1 prom act: inconclusive; ELG1 DNA repair: inconclusive; ELG1 genotox: inconclusive; Rab9 prom act: inconclusive; FLuc counter: 27µM*

How did CC(NC(=O)c1ccccc1Br)c1nnc(SCC(=O)NC2CCCCC2)n1C (stereo unspecified) do in these assays?
NPC1 prom act: 0%; ELG1 DNA repair: 14%; ELG1 genotox: 1%; Rab9 prom act: 2%; FLuc counter: 3%

Results for CCCCOC(=O)c1ccc(NC(C)=O)cc1 ?
NPC1 prom act: 19%; ELG1 DNA repair: inconclusive; ELG1 genotox: 3%; Rab9 prom act: 1%; FLuc counter: inconclusive; SMN2 splice up: 15%

Results for O=S(=O)(Nc1cccc(-c2ccc(N3CCOCC3)nn2)c1)c1cc(C(F)(F)F)ccc1Cl ?
FLuc counter: 5.4µM*

How did COc1ccc(OC)c(NC(=O)c2cc3ccccc3cc2OC)c1 do in these assays?
NPC1 prom act: 2%; ELG1 DNA repair: 3%; ELG1 genotox: 2%; Rab9 prom act: 7%; FLuc counter: 24µM*

Results for COc1cc(N=c2ssnc2Cl)c(OC)cc1Cl ?
NPC1 prom act: -1%; ELG1 DNA repair: inconclusive; ELG1 genotox: -3%; Rab9 prom act: 1%; FLuc counter: 17µM*; SMN2 splice up: 0%

Results for COc1cc(/C=C2\SC(=N)N(c3ccc(F)cc3)C2=O)ccc1O ?
NPC1 prom act: 1%; ELG1 DNA repair: inconclusive; ELG1 genotox: 9%; Rab9 prom act: -8%; FLuc counter: -5%; SMN2 splice up: -20%

What do the screens show for `Oc1ccc(-c2cn3ccccc3n2)cc1O`?
NPC1 prom act: 27%; ELG1 DNA repair: inconclusive; ELG1 genotox: 13µM*; Rab9 prom act: inconclusive; FLuc counter: 12µM*

What do the screens show for `Cc1ccn2c(c1)nc(=O)c1cc(S(=O)(=O)N3CCCCC3)c(Cl)cc12`?
FLuc counter: -3%; SMN2 splice up: 3%

Results for Cc1ccc(C)c(CN2C(=O)c3ccccc3S(=O)c3ccc(C(=O)N4CCN(c5ccccn5)CC4)cc32)c1 (stereo unspecified) ?
NPC1 prom act: -5%; ELG1 DNA repair: inconclusive; ELG1 genotox: -14%; Rab9 prom act: 1%; FLuc counter: 0%; SMN2 splice up: 4.5µM*
